In PubChem BioAssay (NCI):
About 83,000 compounds went through this panel and 20% of them were active in at least one assay; those are over-represented in the sample as a whole.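 Values shown are percent growth following 48 h exposure of cells in 96-well plates to a single concentration of compound; below 10 was considered active.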 Active and inactive are the calls of the source.

Columns and labels:
Test in all cases: NCI-60 one-dose screen, 48 h (100 = growth as untreated, 0 = no growth, -100 = all killed)
DU-145 prostate = details: 10 µM unless noted
K-562 leukemia = details: 10 µM unless noted
MALME-3M melanoma = details: 10 µM unless noted
MDA-MB-231 breast = details: 10 µM unless noted
RXF 393 renal = details: 10 µM unless noted
SF-268 CNS = details: 10 µM unless noted
SF-295 CNS = details: 10 µM unless noted
SF-539 CNS = details: 10 µM unless noted
UACC-257 melanoma = details: 10 µM
M14 melanoma = details: 10 µM unless noted
HCT-15 colon = details: 10 µM unless noted
HT29 colon = details: 10 µM unless noted
SNB-75 CNS = details: 10 µM unless noted
SNB-19 CNS = details: 10 µM unless noted
U251 CNS = details: 10 µM unless noted
PC-3 prostate = details: 10 µM unless noted
SK-MEL-5 melanoma = details: 10 µM unless noted
UACC-62 melanoma = details: 10 µM unless noted
LOX IMVI melanoma = details: 10 µM unless noted
SK-MEL-28 melanoma = details: 10 µM unless noted

Measured: growth

CC(C)=CCc1c2c(c(O)c3c1O[C@]14C(=C[C@@H]5C[C@H]1C(C)(C)O[C@@]4(C/C=C(/C)C(=O)O)C5=O)C3=O)CC(O)C(C)(C)O2 (stereo not given in full)
active: DU-145 prostate -78.2% | K-562 leukemia 5.83% | MALME-3M melanoma -38.5% | MDA-MB-231 breast 0.342% | RXF 393 renal -77.4% | SF-268 CNS -40.7% | SF-295 CNS -48.5% | SF-539 CNS -37.2% | UACC-257 melanoma -32.5% | M14 melanoma -24.8% | HCT-15 colon -41.6% | HT29 colon -8.66% | SNB-75 CNS -25.7% | U251 CNS -72.4% | PC-3 prostate 7.46% | SK-MEL-5 melanoma -96.6% | UACC-62 melanoma -26.1% | LOX IMVI melanoma -95.4% | SK-MEL-28 melanoma -13.7%
inactive: SNB-19 CNS 22.6%

COc1ccc(-c2nc3cc(Cl)c(Cl)cc3n2CC(=O)N=Nc2c(O)[nH]c3ccc(Br)cc23)cc1
inactive: K-562 leukemia 21.6% | SF-539 CNS 14.9% | UACC-257 melanoma 61.9% | SNB-75 CNS 47.3% | SNB-19 CNS 22% | SK-MEL-5 melanoma 51.5%
active: DU-145 prostate -48.4% | MALME-3M melanoma -38.5% | MDA-MB-231 breast 0.262% | RXF 393 renal -58.3% | SF-268 CNS 9.74% | SF-295 CNS -50% | M14 melanoma -48.8% | HCT-15 colon -44.8% | HT29 colon -24% | U251 CNS -58% | PC-3 prostate -47.1% | UACC-62 melanoma 4.88% | LOX IMVI melanoma -77.9% | SK-MEL-28 melanoma -66.9%

Cc1csc(Nc2cccc(Nc3nc(C)cs3)c2)n1
inactive: DU-145 prostate 83.8% | K-562 leukemia 60.1% | MALME-3M melanoma 84.8% | MDA-MB-231 breast 79.2% | RXF 393 renal 91% | SF-268 CNS 85.2% | SF-295 CNS 66.2% | SF-539 CNS 83.8% | UACC-257 melanoma 89.7% | M14 melanoma 86% | HCT-15 colon 79.1% | HT29 colon 105% | SNB-75 CNS 97.4% | SNB-19 CNS 82.3% | U251 CNS 83.3% | PC-3 prostate 77.1% | SK-MEL-5 melanoma 44.9% | UACC-62 melanoma 66.9% | LOX IMVI melanoma 74.5% | SK-MEL-28 melanoma 84.3%

O=C(/C=C/Nc1ccc(S(=O)(=O)O)cc1)c1ccc(F)cc1
inactive: DU-145 prostate 103% | K-562 leukemia 106% | MALME-3M melanoma 105% | MDA-MB-231 breast 106% | RXF 393 renal 99.9% | SF-268 CNS 102% | SF-295 CNS 98.7% | SF-539 CNS 94% | UACC-257 melanoma 101% | M14 melanoma 96% | HCT-15 colon 96.4% | HT29 colon 103% | SNB-75 CNS 92.4% | SNB-19 CNS 93.4% | U251 CNS 98% | PC-3 prostate 96.1% | SK-MEL-5 melanoma 99.2% | UACC-62 melanoma 93.5% | LOX IMVI melanoma 95.9% | SK-MEL-28 melanoma 101%

O=c1[nH]c(CNc2ccc(NCc3c(-c4ccccc4)no[n+]3[O-])cc2)nc2c1cnn2-c1ccccc1
inactive: DU-145 prostate 74.6% | K-562 leukemia 49.8% | MALME-3M melanoma 80% | MDA-MB-231 breast 72.5% | RXF 393 renal 98.4% | SF-268 CNS 73.5% | SF-295 CNS 71.8% | SF-539 CNS 92.6% | UACC-257 melanoma 60.6% | M14 melanoma 70.7% | HCT-15 colon 71.2% | HT29 colon 92% | SNB-75 CNS 76.1% | SNB-19 CNS 94% | U251 CNS 85.5% | PC-3 prostate 63.3% | SK-MEL-5 melanoma 39% | UACC-62 melanoma 52.5% | LOX IMVI melanoma 63.6% | SK-MEL-28 melanoma 85.3%

COc1cc(/C=C/C(=O)c2ccc(NC(=O)COc3cccc4cccnc34)cc2)cc(OC)c1OC
inactive: DU-145 prostate 78.1% | K-562 leukemia 34.1% | MALME-3M melanoma 70.2% | MDA-MB-231 breast 73.7% | RXF 393 renal 86.7% | SF-268 CNS 81.6% | SF-295 CNS 90.8% | SF-539 CNS 72.3% | UACC-257 melanoma 74.6% | M14 melanoma 91.4% | HCT-15 colon 50.3% | HT29 colon 81.2% | SNB-75 CNS 82.4% | SNB-19 CNS 73.7% | U251 CNS 83.8% | PC-3 prostate 84.6% | SK-MEL-5 melanoma 73.2% | UACC-62 melanoma 70.1% | LOX IMVI melanoma 42.5% | SK-MEL-28 melanoma 95.2%

COc1ccc2c(c1)c(-c1nnc(N)nc1-c1cn(C)c3ccccc13)cn2C
inactive: DU-145 prostate 104% | K-562 leukemia 83.5% | MALME-3M melanoma 85.6% | MDA-MB-231 breast 91.1% | RXF 393 renal 93.2% | SF-268 CNS 101% | SF-295 CNS 99.5% | SF-539 CNS 91.8% | UACC-257 melanoma 93.8% | M14 melanoma 85.7% | HCT-15 colon 87% | HT29 colon 96% | SNB-75 CNS 42.9% | SNB-19 CNS 93.2% | U251 CNS 102% | PC-3 prostate 88.8% | SK-MEL-5 melanoma 97.8% | UACC-62 melanoma 79% | LOX IMVI melanoma 90.8% | SK-MEL-28 melanoma 97.3%

COc1ccc(/C=N\NC(=O)c2ccc3nc(-c4ccc(Br)cc4)[nH]c3c2)cc1
active: MALME-3M melanoma -9.02% | RXF 393 renal -17.7% | SF-268 CNS 8.61% | U251 CNS -51.5% | LOX IMVI melanoma -26%
inactive: DU-145 prostate 16.5% | K-562 leukemia 11.6% | MDA-MB-231 breast 48.6% | SF-295 CNS 11% | SF-539 CNS 16.4% | UACC-257 melanoma 38.7% | M14 melanoma 24.7% | HCT-15 colon 48.1% | HT29 colon 17.5% | SNB-75 CNS 46.1% | SNB-19 CNS 19.2% | PC-3 prostate 20.8% | SK-MEL-5 melanoma 24.2% | UACC-62 melanoma 34.6% | SK-MEL-28 melanoma 13.8%

C=C(C)[C@@H]1CC[C@]2(C(=O)NCCCN(CCC#N)CCC#N)CC[C@]3(C)[C@H](CC[C@@H]4[C@@]5(C)CCC(=O)C(C)(C)[C@@H]5CC[C@]43C)[C@@H]12
inactive: DU-145 prostate 109% | K-562 leukemia 88.4% | MALME-3M melanoma 102% | MDA-MB-231 breast 99.4% | RXF 393 renal 92.9% | SF-268 CNS 99.2% | SF-295 CNS 97.1% | SF-539 CNS 99.7% | UACC-257 melanoma 105% | M14 melanoma 101% | HCT-15 colon 96.4% | HT29 colon 106% | SNB-75 CNS 99.9% | SNB-19 CNS 88.9% | U251 CNS 97.7% | PC-3 prostate 93.1% | SK-MEL-5 melanoma 99.1% | UACC-62 melanoma 88.3% | LOX IMVI melanoma 99.3% | SK-MEL-28 melanoma 104%

COc1cc(C(=O)C[n+]2ccc3ccccc3c2)cc(OC)c1OC
inactive: DU-145 prostate 105% | K-562 leukemia 91.7% | MALME-3M melanoma 91.5% | MDA-MB-231 breast 93.3% | RXF 393 renal 101% | SF-268 CNS 100% | SF-295 CNS 100% | SF-539 CNS 100% | UACC-257 melanoma 103% | M14 melanoma 98.1% | HCT-15 colon 98% | HT29 colon 95.2% | SNB-75 CNS 90% | SNB-19 CNS 93.5% | U251 CNS 98.3% | PC-3 prostate 88.8% | SK-MEL-5 melanoma 99.8% | UACC-62 melanoma 91.4% | LOX IMVI melanoma 97.4% | SK-MEL-28 melanoma 106%

CCOC(=O)C1=C(C)N=C2Sc3ccccc3N2C1c1ccccc1 (stereo not given)
active: HT29 colon -72.7%
inactive: DU-145 prostate 98.2% | K-562 leukemia 72.8% | MALME-3M melanoma 102% | MDA-MB-231 breast 83.2% | RXF 393 renal 109% | SF-268 CNS 101% | SF-295 CNS 98.3% | SF-539 CNS 90.3% | UACC-257 melanoma 92.6% | M14 melanoma 89.5% | HCT-15 colon 77.8% | SNB-75 CNS 87.1% | SNB-19 CNS 95.5% | U251 CNS 103% | PC-3 prostate 78.2% | SK-MEL-5 melanoma 85.8% | UACC-62 melanoma 65.8% | LOX IMVI melanoma 84.3% | SK-MEL-28 melanoma 109%

CN1CCN(c2ccc(NC(=O)Nc3ccc4c(ccn4-c4cccc(C(N)=O)n4)c3)cc2C(F)(F)F)CC1
inactive: DU-145 prostate 77.2% | MALME-3M melanoma 16% | MDA-MB-231 breast 74.8% | SF-268 CNS 82.1% | SNB-75 CNS 82.2% | SNB-19 CNS 53.2% | U251 CNS 33.8% | PC-3 prostate 50.9% | SK-MEL-5 melanoma 75% | UACC-62 melanoma 94.1%
active: K-562 leukemia -13.8% | RXF 393 renal -12.9% | SF-295 CNS -54.7% | SF-539 CNS 6.11% | UACC-257 melanoma -14% | M14 melanoma -47% | HCT-15 colon 3.6% | HT29 colon 5.77% | LOX IMVI melanoma -27.7% | SK-MEL-28 melanoma -53.6%

CN1CCN(Cc2ccc(NC(=O)c3cncc(C#Cc4cnc5ccc(NC6CCOCC6)nn45)c3)cc2C(F)(F)F)CC1
active: DU-145 prostate -95.2% | K-562 leukemia -12.8% | MALME-3M melanoma -86.5% | MDA-MB-231 breast -71.9% | RXF 393 renal -93.8% | SF-268 CNS -47.5% | SF-295 CNS -85.2% | SF-539 CNS -92.1% | UACC-257 melanoma -13.9% | M14 melanoma -97.2% | HCT-15 colon -48.4% | HT29 colon 0.122% | SNB-75 CNS -56.8% | SNB-19 CNS -7.17% | U251 CNS -96.7% | PC-3 prostate -15.5% | SK-MEL-5 melanoma -97.7% | UACC-62 melanoma -61.8% | LOX IMVI melanoma -83.8% | SK-MEL-28 melanoma -74.6%

O=C(CSc1nnc(-c2cccs2)n1-c1ccccc1)Nc1ccc(F)cc1
inactive: DU-145 prostate 107% | K-562 leukemia 65.4% | MALME-3M melanoma 97.4% | MDA-MB-231 breast 83.1% | RXF 393 renal 97.9% | SF-268 CNS 101% | SF-295 CNS 91% | SF-539 CNS 89.9% | UACC-257 melanoma 103% | M14 melanoma 99.2% | HCT-15 colon 93.6% | HT29 colon 101% | SNB-75 CNS 104% | SNB-19 CNS 91% | U251 CNS 99.5% | PC-3 prostate 99% | SK-MEL-5 melanoma 97.6% | UACC-62 melanoma 67.9% | LOX IMVI melanoma 97.9% | SK-MEL-28 melanoma 104%

CCOC(=O)Nc1ccc(-c2nc(-c3cccc(O)c3)c(-c3ccnc(Br)c3)[nH]2)cc1
inactive: DU-145 prostate 57.7% | K-562 leukemia 12.5% | MALME-3M melanoma 32.4% | MDA-MB-231 breast 39.3% | SF-268 CNS 39.9% | SF-539 CNS 38.2% | UACC-257 melanoma 38.7% | M14 melanoma 35.1% | HCT-15 colon 30.7% | HT29 colon 34.3% | SNB-75 CNS 14.7% | SNB-19 CNS 44.7% | U251 CNS 29.6% | SK-MEL-5 melanoma 23.6% | UACC-62 melanoma 24.3% | LOX IMVI melanoma 14.5% | SK-MEL-28 melanoma 46.9%
active: RXF 393 renal -9.56% | SF-295 CNS -14% | PC-3 prostate 4.92%
